PubChem BioAssay (NCI)
Values joined by “and” are separate entries in the source; they are usually repeats but may differ in a detail not shown here. Equal values may be shown once. This is part of a sample that, as a whole, favours compounds with a hit. Of some 83,000 tested, about 20% had one in any assay.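 Cell lines were cultured in 96-well plates, exposed to a single compound concentration, and assessed for percent growth 48 hours later.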 Some compounds were tested as several samples or in several runs, with calls that do not always agree. Active and inactive are the calls of the source.

Legend:
Experiment in all cases: NCI-60 one-dose screen, 48 h (100 = growth as untreated, 0 = no growth, -100 = all killed)
SK-MEL-2 melanoma = conditions: 10 µM
EKVX NSCLC = conditions: 10 µM
SN12C renal = conditions: 10 µM
UO-31 renal = conditions: 10 µM
TK-10 renal = tested on: TK-10 renal
ACHN renal = conditions: 10 µM
CAKI-1 renal = conditions: 10 µM
A498 renal = conditions: 10 µM
CCRF-CEM leukemia = conditions: 10 µM
MOLT-4 leukemia = conditions: 10 µM
Experimental: Growth inhibition of the MOLT-4 human tumor cell line is measured as a screen for anti-cancer activity. Cells are grown in 96 well plates and exposed to the test compound for 48 hours. Compounds are tested at a single concentration, which is 10^-5 M for most compounds. The reported endpoint is percent growth (GI% or GIPRCNT), where numbers from 0 - 100% represent growth inhibition, and numbers from -100% - 0 represent cell death. For example, a value of 40 represents 60% growth inhibition. A value of 0 means no net growth occurred over the course of the experiment. A value of -40 indicates 40% of cells at the beginning of the experiment died by the end of the experiment. A value of -100 means all cells are dead at the end of the experiment.
NCI-60 Human Tumor Cell Lines Screen was performed using the standard one-dose NCI protocol, which is described in more detail at https://dtp.cancer.gov/discovery_development/nci-60/default.htm.
Compounds with GIPRCNT values below 10 were considered active. Activity score was based on GIPRCNT using the following formula: […]
Score is 0 for GIPRCNT values of 100 or above, 50 for GIPRCNT values of 0, and 100 for GIPRCNT values of -100.

Row | SMILES | growth (SK-MEL-2 melanoma) | growth (EKVX NSCLC) | growth (SN12C renal) | growth (UO-31 renal) | growth (TK-10 renal; 10 µM) | growth (ACHN renal) | growth (CAKI-1 renal) | growth (A498 renal) | growth (CCRF-CEM leukemia) | growth (MOLT-4 leukemia) | growth (TK-10 renal; 100 µM)
1 | Cc1cc(N(CCOS(C)(=O)=O)CCOS(C)(=O)=O)ccc1C=Nc1ccc(-c2nc(Cc3ccccc3)sc2C)cc1 | 86.3% (inactive) | 11.1% (inactive) | 52.3% (inactive) | 22.2% (inactive) | 14.2% (inactive) | -23.2% (active) | -32% (active) | -48.7% (active) | 23.4% (inactive) | 14.2% (inactive) | –
2 | CN(C)CCOC1(Cc2ccc(Cl)cc2Cl)CCC(C(C)(C)C)CC1 (stereo unspecified) | 94.8% (inactive) and 54.6% (inactive) | 48.2% (inactive) and 54.6% (inactive) | 18.8% (inactive) and -12.6% (active) | 29.3% (inactive) and 30.2% (inactive) | 60.4% (inactive) and 61.9% (inactive) | 48.7% (inactive) and -4.79% (active) | 36.2% (inactive) and 22.1% (inactive) | 63.9% (inactive) and 63.3% (inactive) | 4.16% (active) and -9.84% (active) | -14.2% (active) and -16.7% (active) | –
3 | COc1cc([C@@H]2c3cc4c(cc3[C@@H](Nc3ccc(NC(=O)c5cc([N+](=O)[O-])cn5C)cc3)[C@H]3COC(=O)[C@H]23)OCO4)cc(OC)c1O | – | – | – | – | – | – | – | – | – | – | -28.8% (active)
4 | Cc1ccc(Sc2ccccc2N)cc1 | 15.9% (inactive) | 121% (inactive) | 89% (inactive) | 81.5% (inactive) | 98% (inactive) | -20% (active) | 62.5% (inactive) | 118% (inactive) | 88.2% (inactive) | 81.2% (inactive) | –
5 | CC1=CC(=C(c2ccc(N)cc2)c2ccc(N)cc2)C=CC1=N | -27.7% (active) and 41.7% (inactive) | 15.5% (inactive) and 46.2% (inactive) | 10.3% (inactive) and 6.77% (active) | 32% (inactive) and 85.8% (inactive) | 38.2% (inactive) and 15.3% (inactive) | 28.9% (inactive) and 58.6% (inactive) | 65.5% (inactive) | -7.24% (active) and 57.3% (inactive) | 19.3% (inactive) and 35.8% (inactive) | 10.4% (inactive) and 51.9% (inactive) | –
6 | C#CCN(Cc1ccc2nc(N)[nH]c(=O)c2c1)c1ccc(C(=O)NC(CCC(=O)O)C(=O)O)cc1 (stereo unspecified) | 143% (inactive) | 55.6% (inactive) | 48.9% (inactive) | – | 78.5% (inactive) | 30.1% (inactive) | 33.2% (inactive) | 110% (inactive) | 22.5% (inactive) | 39.1% (inactive) | –
7 | C=C1C(=O)OC2CC1C(OC(C)=O)C/C(C)=C/CC/C(C)=C\CCC2(C)O (stereo unspecified) | 41.5% (inactive) | 59.3% (inactive) | 40.6% (inactive) | -39.8% (active) | -11.8% (active) | -5.85% (active) | 16% (inactive) | 87.3% (inactive) | -17.1% (active) | -14.4% (active) | -98.1% (active)
8 | COc1ccc(C(=O)C(CN(C)C)CN(C)C)cc1 | 149% (inactive) | -17% (active) | 98.9% (inactive) | 17% (inactive) | 15.7% (inactive) | -85.5% (active) | -84.8% (active) | 99% (inactive) | 36.3% (inactive) | -32% (active) | –
9 | O=[N+]([O-])c1cc[n+]([O-])cc1 | 110% (inactive) | 110% (inactive) | 92.8% (inactive) | 93.6% (inactive) | 110% (inactive) | 114% (inactive) | 106% (inactive) | 93.8% (inactive) | 121% (inactive) | 69.3% (inactive) | –
